# This is part of a sample that, as a whole, favours compounds with a hit. Of some 83,000 tested, about 20% had one in any assay.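 Cells were grown in 96-well plates and exposed to the test compound at a single concentration for 48 hours; results are reported as percent growth, with values below 10 considered active.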 Unmarked numbers belong to inactive results. Calls of active or inactive are those of the source.
# System: MDA-MB-468 breast
# Experiment: NCI-60 one-dose screen, 48 h (100 = growth as untreated, 0 = no growth, -100 = all killed)
# Conditions: 10 µM unless noted
row,Structure (SMILES),growth
1,CCc1ccc2nc(NC(=O)Cc3csc(NC(=O)c4ccco4)n3)sc2c1,-54.2% (active)
2,CC1=C(C)C(=O)C(Nc2cccc(C(=O)OC(C)(C)C)c2)=C(Br)C1=O,-54% (active)
3,COC(=O)CCc1n(Cc2ccc3ccccc3c2)c2ccccc2[n+]1Cc1ccc2ccccc2c1,-15% (active)
4,CNC(=O)c1cc(Oc2ccc3nc(NC(=O)c4cccc(C(F)(F)F)c4)sc3c2)ccn1,106%
5,C=CC(=O)N1CCC=C(c2cc3c(N[C@H](C)c4ccccc4)ncnc3[nH]2)C1,9.58% (active)
6,O=C(N/N=C\c1cc(Cl)ccc1[N+](=O)[O-])c1ccco1,58.5%
7,COc1cc(C(=O)Nc2cc(O)c(CC=C(C)C)c(O)c2)cc2c1O[C@]1(C)CC[C@@H](O)C(C)(C)[C@H]1C2,36.3%
8,CCS(=O)(=O)N1CCN(c2ccc(Nc3ncc(C(N)=O)c(NC4CC4)n3)cc2)CC1,42.2%
9,CC[C@]12C=CCN3CC[C@@]4(c5cc(NC(=O)CCC(=O)O[C@H]6CC[C@H]7[C@@H]8CCC9=CC(=O)CC[C@@H]9[C@H]8CC[C@]67C)c(OC)cc5N(C)[C@H]4[C@@](O)(C(=O)OC)[C@@H]1OC(C)=O)[C@@H]32,51.9%
10,OC(COc1ccccc1Cl)CN1CCN(c2ccc(Cl)cc2)CC1 (stereo not given),95.7%
11,C=C(CN1CC=CCC1)[C@@H]1CC[C@]2(COC(C)=O)CC[C@]3(C)[C@H](CC[C@@H]4[C@@]5(C)CC[C@H](O)C(C)(C)[C@@H]5CC[C@]43C)[C@@H]12,95%
12,CC1OC(n2c3ccccc3c3c4c(c5c6ccccc6[nH]c5c32)C(=O)N(CCN[C@@H]2CCC[C@H]2N)C4=O)CC(O)C1O (stereo not given in full),-26.9% (active)
13,Nc1c(C(=O)c2ccc(Cl)s2)sc2nc3c(cc12)CCCC3,69.1%
14,O=C(CCc1nnc2sc(-c3ccc(Cl)cc3Cl)nn12)c1nc2ncccc2[nH]1,-66% (active)
15,COc1ccc(-c2cc(Cc3cccs3)c(=O)n(Cn3ccc4ccccc43)n2)cc1,110%
16,C=CCN(/C=C/CN(CC=C)CC=C)CC=C,99.3%
17,Cc1c(N2CN3C[C@H](C)N4CN(c5c(C)n(C)n(-c6ccccc6)c5=O)CN5C[C@@H](C)N(C2)C3C54)c(=O)n(-c2ccccc2)n1C (stereo not given in full),97.1%
18,O=c1ssc(Cl)c1-c1ccccc1,97.3%
19,CCN(CC)C(=S)SC(SC(=S)N(CC)CC)C(=O)c1nnn(-c2ccc([N+](=O)[O-])cc2)c1C,102%
20,N=C1CCC(=N)c2c1c(O)c1ccccc1c2O,93.7%

row,Structure (SMILES),growth
1,CC(=O)N[C@H](C(=O)N[C@@H](CCCNC(=N)N)C(=O)N[C@@H](CCCCN)C(=O)N[C@@H](CCCNC(=N)N)C(=O)NC(C(=O)N[C@@H](CC(C)C)C(=O)N[C@@H](CCCNC(=N)N)C(=O)N[C@@]1(C)CCC/C=C\CCC[C@@](C)(C(=O)N[C@@H](CCCNC(=N)N)C(=O)N[C@@H](CCC(=O)O)C(=O)N[C@@H](CC(C)C)C(=O)N[C@H](C(=O)N[C@@H](CCC(=O)O)C(N)=O)C(C)C)NC(=O)[C@H](CCC(N)=O)NC(=O)[C@H](CC(C)C)NC(=O)[C@H](CC(C)C)NC1=O)[C@@H](C)O)C(C)C (stereo not given in full),31.9%
2,COc1cc(/C=C2\CN(S(=O)(=O)c3ccc(C)cc3)C/C(=C\c3cc(CN4CCCC4)c(O)c(OC)c3)C2=O)cc(CN2CCCC2)c1O,-11.9% (active)
3,N#C/C(=C\c1ccc(-c2ccc(Cl)cc2)o1)c1nc(-c2ccco2)cs1,-26.7% (active)
4,N#Cc1cccc(NC(=O)c2oc3ccccc3c2-c2cnn(-c3ccccc3)c2)c1,66.6% [50 µM]
5,COc1ccc(-c2cc(C(=O)Nc3ccc(Br)cc3)nc3[nH]c(=O)sc23)cc1,33.2%
6,ClC(Cl)c1nc(-c2cccnc2)n2nc(-c3ccccc3)cc2n1,-29.7% (active)
7,COc1ccc(-c2nc(SCCC(C)C)nc(N/N=C(/C)c3ccc(N)cc3)c2C#N)cc1,103%
8,C=C(C)[C@@H]1CC[C@]2(C=O)CC[C@]3(C)[C@H](CC[C@@H]4[C@@]5(C)C/C(=C/c6cccnc6)C(=O)C(C)(C)[C@@H]5CC[C@]43C)[C@@H]12,80.4%
9,COC(=O)C1(C(=O)OC)C2C(=O)C3C(C21)C3(C(=O)OC(C)(C)C)C(=O)OC(C)(C)C (stereo not given),99.4%
10,O=C(Nc1ccc(Cl)cc1)c1cc(-c2ccc(Cl)cc2)c2sc(=O)[nH]c2n1,-3.42% (active)
11,O=C1C2=C(Nc3cc(Cl)ccc3N2)OC1c1c[nH]c2ccc(COc3ccccc3)cc12 (stereo not given),48.2%
12,CN(C)CC1CCCCCC(CN(C)C)C1=O (stereo not given),15.3%
13,CCOP(C)(=O)/C(Cc1ccc(OC)c(OC)c1)=N\O (stereo not given),96.5%
14,Cc1nn(-c2nc3ccccc3[nH]2)c2c1C(c1ccc(O)cc1)CC(=O)N2 (stereo not given),92.8%
15,COc1cc(/C=C2\CN(S(=O)(=O)c3ccc(C)cc3)C/C(=C\c3cc(CN4CCCCC4)c(O)c(OC)c3)C2=O)cc(CN2CCCCC2)c1O,-63.3% (active)
16,CCCc1cn(CC(=O)Nc2nc3ccccc3s2)nn1,110%
17,O=C(/C=C1\C(=O)N(Cc2ccc([N+](=O)[O-])cc2)c2ccccc21)c1ccc(OCCN2CCCC2)cc1,59.4%
18,COCCn1cc(-c2nc(-c3cn(CCOC)c4ncccc34)cs2)c2ccccc21,-17.4% (active)
19,Nc1cc(Cl)c(S(N)(=O)=O)cc1S(N)(=O)=O,99.3%
20,CC(C)OC(=O)c1ccc2n1CCCc1cnc(Nc3ccccc3)nc1-2,44.6%

# — PubChem BioAssay (NCI)
